Compound activity as filed in PubChem.
This excerpt belongs to a sample that is enriched for hits.
TTR transcr act: increases transthyretin transcription; SH-SY5Y TTR promoter Gaussia luciferase, luminescence; 100% = recombinant luciferase protein wells; activation, % at 16.7 µM; 92,000 compounds, 1.3% hits;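 active means activation above the mean of all tested compounds plus 3 SD, cut at about 9.5% in these data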;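 further: cells exposed to compounds for one day before reading; 0% = median of all test compound wells on the plate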
The depositor's hits bear a star.

SMILES	TTR transcr act
C=CCN(C(=O)c1csnn1)C(C(=O)NC1CCCC1)c1ccccc1 (stereo not drawn)	2.5
Cc1cccn2cc(-c3ccc(S(=O)(=O)N4CCOCC4)cc3)nc12	0.0
O=C(COC(=O)COc1ccccc1)NC1CCS(=O)(=O)C1 (stereo not drawn)	-1.1
COc1cc(C(=O)NCCC(=O)NCCCN2CCCCC2)cc(OC)c1OC	20*
Cc1cc(C(=O)OCCN2C(=O)c3ccccc3C2=O)c2ccccc2n1	-1.6
C=CCSc1nnc2n(CCc3ccccc3)c(=O)c3c4c(sc3n12)COC(C)(C)C4	2.0
O=S(=O)(Nc1ccc2c(c1)OCCO2)c1cccc2nsnc12	1.1
CC(C)N(C(=O)CN1C(=O)C(=O)c2ccccc21)c1ccccc1	1.2
COc1cccc(C2CC(=O)Nc3cc(OC)c(OC)c(OC)c32)c1OC (stereo not drawn)	15.6*
Cc1ccccc1OCCn1c(C)nc2ccccc21	-2.1
CCn1c(NCc2ccc3c(c2)OCO3)nc2ccccc21	6.2
C[C@H]1CN([C@@H](C)CO)C(=O)Cc2cc(NS(C)(=O)=O)ccc2O[C@@H]1CN(C)Cc1ccc(Cl)c(Cl)c1	13.3*
O=C(/C=C\Nc1ccc(S(=O)(=O)Nc2ncccn2)cc1)c1cccc2ccccc12	7.3
COc1ccccc1CNC(=O)c1cc(-c2ccccc2C)nn1CC1CC(c2cccnc2)=NO1 (stereo not drawn)	-3.1
CN(C)C(=S)Nc1ccc(N2CCOCC2)cc1	1.0
COc1cc(C2NCCc3c2[nH]c2ccccc32)ccc1OC(C)C (stereo not drawn)	2.8
O=C(CCc1nc(-c2ccccc2F)no1)NCCN1CCN(Cc2ccccc2)CC1	-3.0
CC(=O)OCC(OC(C)=O)C(OC(C)=O)C(OC(C)=O)C(=O)Nc1ccc(C)cc1C (stereo not drawn)	-0.6
Oc1ccc(Cl)cc1CNCc1ccc(F)c(F)c1	2.2
Cc1ccc(NC(=O)COC(=O)C2CC2)c(Br)c1	-0.4
CCc1ccccc1NC(=O)[C@@H]1CCCN1S(=O)(=O)c1cccc2cccnc12	0.9
Cc1ccc(NC(=O)C2CCCCC2C(=O)O)cc1C (stereo not drawn)	0.9
COc1ccccc1NC(=O)CCC(=O)Nc1ccccc1OC	9.9*
COc1ccc(Nc2nc(C)cc(C)c2C(N)=O)cc1	-1.5
CCCCC(Sc1nc(N)c(NC(=O)c2ccc(OCC)cc2)c(=O)[nH]1)C(=O)O (stereo not drawn)	1.1
SMILES	TTR transcr act
COC(=O)c1ccc(C2C(Oc3ccc(OC)cc3)C(=O)N2CCc2ccc(F)cc2)cc1 (stereo not drawn)	4.2
COc1ccc(S(=O)(=O)N(C)C[C@H]2Oc3ccc(NC(=O)C4CC4)cc3C(=O)N([C@H](C)CO)C[C@@H]2C)cc1	11.7*
Cc1ccccc1-c1nc(-c2cccnc2)no1	-0.6
CSc1ccc(Cc2ccc(Cl)cc2Cl)nn1	-1.6
CCC1(c2ccccc2)NC(=O)N(CC(=O)N(c2ccccc2)C2CCS(=O)(=O)C2)C1=O (stereo not drawn)	5.1
Cc1ccc[n+](CC(=O)c2ccc(NC(=O)c3ccccc3)cc2)c1	1.4
Cc1ccc(C#N)c(SCc2cc3c(cc2Cl)OCO3)n1	6.5
O=C1C=CC(=O)C(C2=C3C(=O)N(CCc4ccccc4)CC(=O)N3CCC2)=C1	-4.1
COc1ccc(C(CC(=O)NCc2ccccc2)C(C)C)cc1 (stereo not drawn)	-1.3
CCOC(=O)C1(Cc2ccccc2)CCN(Cc2cn[nH]c2-c2ccccc2)CC1	-1.2
CCOC(=O)c1c(C=O)c(C)n(Cc2ccccc2)c1C	11.1*
CC1CCN(c2ccc3c(c2)S(=O)(=O)c2cccc(C(=O)NC4CCCCC4)c2C3=O)CC1	-4.6
Cc1ccc2c(N)c(C#N)sc2n1	27*
COc1cc(NC(=O)c2ccc3c(c2)OCO3)ccc1NC(=O)C(C)C	21.2*
CN1CCN(NC(=O)c2ccc(COc3ccccc3Br)o2)CC1	5.0
COC(=O)c1ccc(Cn2nc(C)cc2C)cc1	2.9
COc1ccc(Br)cc1CN1CCCCCC1	-2.1
CC1(C)CC(=O)C=C(c2ccc(COC(=O)c3cccc(C(F)(F)F)c3)cc2)C1=O	-0.8
O=C(Nc1ccncc1)C1CCN(S(=O)(=O)c2cccs2)CC1	2.8
CC(C)(C)c1ccc(SCCc2ccccn2)cc1	1.5
